According to PubChem BioAssay (NCI):
Compounds without any hit were thinned out: in the full panel of roughly 83,000, 20% have a hit.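 Results are percent growth after 48 hours of single-concentration exposure. 100 means growth as in untreated cells, lower positive values show inhibition; negative values down to -100 show cell death.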 Values without a mark were called inactive. Calls of active or inactive are those of the source. The calls were made as follows: active = growth percent below 10; inactive = the rest.

Tested on: HS 578T breast
Experiment: NCI-60 one-dose screen, 48 h (100 = growth as untreated, 0 = no growth, -100 = all killed)
Details: 10 µM unless noted

Row | Structure (SMILES) | growth
1 | CC(=O)C1=C(O)C=C2Oc3c(C(=O)/C=C/c4ccccc4)c(O)c(C)c(O)c3[C@]2(C)C1=O | 50%
2 | COc1ccc(C/C(C)=C(\c2ccc(OCCN3CCCCCC3)cc2)c2ccc(OC(=O)C3CCCCC3)cc2)cc1 | 51.6%
3 | O=[N+]([O-])c1cccc(-c2nc3sccn3c2-c2ccnc(NCCCNS(=O)(=O)c3ccc(Br)cc3)n2)c1 | 87.7%
4 | Cc1cc2cc3cc(C)c(N(C)C)cc3nc2cc1N(C)C | 31.7%
5 | C=C1CCC2C3(C)COC(C)(C)OC3CCC2(C)C1C/C=C1/C(=O)OCC1OC(C)=O (stereo not given) | 12%
6 | C=C1CC2(OC1=O)C(=O)N(CCCCCCCCCCCCN1C(=O)C3(CC(=C)C(=O)O3)c3ccccc31)c1ccccc12 (stereo not given) | 91.1%
7 | O=C1c2cccnc2C(=O)c2c1c(C(=O)OCCN1CCCCC1)c1ccccn21 | -0.578% (active)
8 | COc1ccccc1N1CCN(CCn2c(=O)c3c(c4ccccc4n3C)n(C)c2=O)CC1 | 98.5%
9 | C/C(=C(/c1ccc(O)cc1)c1ccc(OCCN(C)C)cc1)c1ccccc1 | 90%
10 | CCOC(=O)c1c2c(n3ccc(NC(=O)CCN4CCOCC4)cc13)C(=O)c1ncccc1C2=O | 52%
11 | Cc1cc(=O)oc2cc(Oc3nc(-c4cccs4)cn4c(-c5cccs5)cnc34)ccc12 | 67.6%
12 | CC(C)[C@@H]1CC[C@]2(C(=O)NCCCCN=C(N)N)CC[C@]3(C)[C@H](CC[C@@H]4[C@@]5(C)CCC(=O)C(C)(C)[C@@H]5CC[C@]43C)[C@@H]12 | 73%
13 | Oc1cc(O)c2c(=S)cc(-c3ccc(Cl)cc3)oc2c1 | 40.5%
14 | COc1ccc(-c2cn3c(-c4ccc(OC)cc4)cnc3c(Oc3ccc4c(C)cc(=O)oc4c3)n2)cc1 | 57.6%
15 | CN1CCN(Cc2ccc(NC(=O)c3[nH]ncc3Nc3ccnc4ccsc34)cc2)CC1 | 54.6%
16 | Nc1nc2ccc(-c3nc4ccc5[nH]ncc5c4c4c3CCC4)cc2s1 | 7.12% (active)
17 | Clc1cccc(Nc2nc(Nc3cnc4ccccc4c3)c3[nH]cnc3n2)c1 | 65.6%
18 | COc1ccc(-c2cc(NC(=O)Nc3ccc(O)cc3)no2)cc1 | 89.3%
19 | CC(=O)CC(C)(C)c1ccc(Cl)cc1 | 99.5%
20 | O=C1C2CC=CCC2C(=O)N1CNc1ccc(Cl)cc1 (stereo not given) | 79.3%
21 | CN1CCN(Cc2ccc(NC(=O)c3[nH]ncc3Nc3ncnc4c3CCC4)cc2)CC1 | 16.1%

Tested on: NCI/ADR-RES ovarian
Experiment: as above
Details: 10 µM unless noted

Row | Structure (SMILES) | growth
22 | CN(C)c1ccc(C2Nc3ccccc3-n3cccc32)cc1 (stereo not given) | 105%
23 | Nc1nc2c(c3ncccc13)C(c1cccc(Br)c1)Cc1ncccc1-2 (stereo not given) | 11.4%
24 | O=[N+]([O-])c1cccc(-c2nc3sccn3c2-c2ccnc(NCCCNS(=O)(=O)c3ccc(F)cc3)n2)c1 | -15.5% (active)
25 | COc1ccc(-n2c(C)nc3c(c(C)nn3-c3ccccc3)c2=O)cc1 | -12.9% (active)
26 | COc1ccc(-n2cc(-c3ccccc3)c3c(SCC(=O)N/N=C/c4ccc([N+](=O)[O-])cc4)ncnc32)cc1 | 91.3%
27 | Nc1c(C(=O)Nc2ccccc2)sc2nc3c(cc12)CN(CCc1ccccc1)CC3 | 87.3%
28 | CCOC(=O)c1c2ncccc2n2c(=O)n(-c3ccc(Cl)cc3)nnc12 | 59.8%
29 | CCN(CC)CCCC(C)Nc1ccnc2c(OC)cccc12 (stereo not given) | 110%
30 | OC(c1cccc(C(F)(F)F)c1)c1cnccc1NC1CCCCCC1 (stereo not given) | 39.2%
31 | NC(=S)N/N=C/c1cc(-c2cccc(N)c2)ccn1 | 21.2%
32 | COc1ccc(CCN2CCCn3c2nc2ccccc2c3=O)cc1 | 14.7%
33 | O=C(/C=C\c1cccc([N+](=O)[O-])c1)c1ccccc1 | 83.6%
34 | CCOC(=O)C(Cc1cc(I)c(O)c(I)c1)NC(=O)c1ccccc1 (stereo not given) | 106%
35 | COc1cc(C#N)cc(OC)c1OCCN(CCOc1c(OC)cc(C#N)cc1OC)S(=O)(=O)c1ccc(C)cc1 | 95.9%
36 | CN1CCN(Cc2ccc(NC(=O)c3cncc(C#Cc4cncc5nccnc45)c3)cc2C(F)(F)F)CC1 | 72.4%
37 | Nc1nc(-c2ccc(F)cc2)cc(-c2cnn(-c3ccccc3)n2)n1 | 106%
38 | CC(=O)C1=C(O)C=C2Oc3c(C(=O)/C=C/c4ccccc4)c(O)c(C)c(O)c3[C@]2(C)C1=O | 16.9%
39 | COc1ccc(C/C(C)=C(\c2ccc(OCCN3CCCCCC3)cc2)c2ccc(OC(=O)C3CCCCC3)cc2)cc1 | 73.5%
40 | O=[N+]([O-])c1cccc(-c2nc3sccn3c2-c2ccnc(NCCCNS(=O)(=O)c3ccc(Br)cc3)n2)c1 | 23.1%
41 | CCOC(=O)/C=C/C(=O)[C@H](CC(C)C)NC(=O)[C@H](Cc1ccccc1)NC(=O)OCc1ccccc1 | 89.6%

Row | Structure (SMILES) | growth
42 | Cc1cc2cc3cc(C)c(N(C)C)cc3nc2cc1N(C)C | 82.5%
43 | C=C1CCC2C3(C)COC(C)(C)OC3CCC2(C)C1C/C=C1/C(=O)OCC1OC(C)=O (stereo not given) | 51%
44 | C=C1CC2(OC1=O)C(=O)N(CCCCCCCCCCCCN1C(=O)C3(CC(=C)C(=O)O3)c3ccccc31)c1ccccc12 (stereo not given) | 83.2%
45 | O=C1c2cccnc2C(=O)c2c1c(C(=O)OCCN1CCCCC1)c1ccccn21 | -25.5% (active)
46 | COc1ccccc1N1CCN(CCn2c(=O)c3c(c4ccccc4n3C)n(C)c2=O)CC1 | 100%
47 | C/C(=C(/c1ccc(O)cc1)c1ccc(OCCN(C)C)cc1)c1ccccc1 | 81.3%
48 | CCOC(=O)c1c2c(n3ccc(NC(=O)CCN4CCOCC4)cc13)C(=O)c1ncccc1C2=O | 40.5%
49 | Cc1cc(=O)oc2cc(Oc3nc(-c4cccs4)cn4c(-c5cccs5)cnc34)ccc12 | 53.4%
50 | CC(C)[C@@H]1CC[C@]2(C(=O)NCCCCN=C(N)N)CC[C@]3(C)[C@H](CC[C@@H]4[C@@]5(C)CCC(=O)C(C)(C)[C@@H]5CC[C@]43C)[C@@H]12 | 101%
51 | Oc1cc(O)c2c(=S)cc(-c3ccc(Cl)cc3)oc2c1 | 25.5%
52 | COc1ccc(-c2cn3c(-c4ccc(OC)cc4)cnc3c(Oc3ccc4c(C)cc(=O)oc4c3)n2)cc1 | 29.9%
53 | CN1CCN(Cc2ccc(NC(=O)c3[nH]ncc3Nc3ccnc4ccsc34)cc2)CC1 | 93.5%
54 | Nc1nc2ccc(-c3nc4ccc5[nH]ncc5c4c4c3CCC4)cc2s1 | 27.8%
55 | Oc1ccc2c(=S)cc(-c3ccc(Br)cc3)oc2c1O | -8.87% (active)
56 | Clc1cccc(Nc2nc(Nc3cnc4ccccc4c3)c3[nH]cnc3n2)c1 | 87.2%
57 | COc1ccc(-c2cc(NC(=O)Nc3ccc(O)cc3)no2)cc1 | 67.8%
58 | CC(=O)CC(C)(C)c1ccc(Cl)cc1 | 96.2%
59 | O=C1C2CC=CCC2C(=O)N1CNc1ccc(Cl)cc1 (stereo not given) | 95.2%
60 | CN1CCN(Cc2ccc(NC(=O)c3[nH]ncc3Nc3ncnc4c3CCC4)cc2)CC1 | 71.7%
